Experimental data published in PubChem BioAssay (NCI).
The panel holds about 83,000 compounds, 20% with a hit somewhere; the sample as a whole holds those more often.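 Testing used 96-well plates and a 48-hour single-concentration exposure. Example: -40 means 40% of the starting cells died.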 Values without a mark were called inactive. Calls of active or inactive are those of the source. How the source made its calls: active means growth percent below 10; inactive means the rest.

Each compound was assayed on HL-60(TB) leukemia (assay: NCI-60 one-dose screen, 48 h (100 = growth as untreated, 0 = no growth, -100 = all killed)). Conditions: 10 µM unless noted.
`COc1cc(/C=C/C(=O)c2cc(-c3ccccc3)ccc2O)cc(OC)c1OC` showed a growth of 42.6%.
For `O=C(CCN1C(=O)c2ccccc2C1=O)Nc1ccc(Cl)cc1`, the growth was 105%.
In the case of `O=C(CI)NC(=O)NC(=O)NCc1ccccc1`, the growth is reported as -10.5% (active).
Compound `Nc1ncnc2c1N=C(c1ccc3c(c1)OCO3)CC(c1cccc(Nc3ccnc4cc(C(F)(F)F)ccc34)c1)N2` (stereo not given) has a growth of 92.9%.
For `O=C1Nc2ccc(Cl)cc2/C1=N/c1nc(-c2ccc(Cl)cc2)cs1`, the growth was -32.4% (active).
In the case of `CCn1c(-c2cc3c([nH]c4ccccc43)c(-c3cccc(O)c3)n2)n[nH]c1=S`, the growth is reported as 4.16% (active).
`CCCC1C(C(=O)OCC)=C(N)Oc2cc(O)ccc21` (stereo not given) showed a growth of 102%.
Compound `COc1ccc(NC2=C(Br)C(=O)C(C)=C(C)C2=O)cc1` has a growth of 11.7%.
In the case of `Cc1ccncc1C(N)=O`, the growth is reported as -80.7% (active).
With `COc1cccc(-n2cc(-c3nc(Cl)c4ccccc4n3)nn2)c1` the growth was 97.3%.
For `CC1C(/C=N/Nc2ccccc2)C(C#N)(C#N)C1(C#N)C#N` (stereo not given), the growth was 54.3%.
`Cc1ccc(Cc2ccc(C)cc2)cc1` gave a growth of 95.9%.
`CS(=O)(=O)Nc1cc(-c2ccc3ncnc(Nc4ccc5c(cnn5Cc5cccnc5)c4)c3c2)cnc1Cl` gave a growth of 33.6%.
Work on `Cc1cccc(CNc2c3ccccc3nc3ccccc23)c1` yielded a growth of 12.5%.
For `COc1ccc([C@@H]2[C@@H](Oc3ccccc3)C(=O)N2c2cc(OC)c(OC)c(OC)c2)cc1F`, the growth was -53.9% (active).
With `COc1cc(OC)c(C(=O)/C=C/c2cc3c(cc2OCc2ccccc2)OC(C)(C)CC3)cc1CC=C(C)C` the growth was -28.5% (active).
With `CCOP(=O)(OCC)/C(=C\N1C(=O)CC(=O)NC1=S)C(=O)OC` the growth was 103%.
`O=P(OCCCl)(OCCCl)C(O)c1ccccc1Cl` (stereo not given) gave a growth of 96.2%.
For `c1ccc(CNc2nc(Nc3ccccc3)nc3ccccc23)cc1`, the growth was 95.6%.
In the case of `N=C(N)c1nn(C2OC(CO)C(O)C2O)c2nc[nH]c(=O)c12` (stereo not given), the growth is reported as -25.2% (active).
With `N#Cc1c(-c2ccc(F)cc2)nc(N/N=C/c2c[nH]c3ccccc23)nc1N1CCOCC1` the growth was 2.62% (active).
In the case of `CCCOc1ccc(-c2nc(-c3ccc(N)cc3)cs2)cc1`, the growth is reported as 56.7%.
For `COc1cc(/C=C/C(=O)c2c(-c3ccc(F)cc3)nc3sc(C)nn23)cc(OC)c1OC`, the growth was 12%.
With `COc1ccccc1NC(=O)c1ccc(/C=C/C(=O)c2nccn2C)cc1` the growth was -9.45% (active).
`Cc1nc(N)sc1C(=O)NCCO` was tested, and the growth was 167%.
Compound `O=C(Nc1cccc2[nH]c(C(F)(F)F)nc12)c1ccc(Br)cc1F` has a growth of 22.4%.
`CC(C)n1c(NCCc2ccc(O)c(O)c2)nc2c1c(=O)n(C)c(=O)n2C` gave a growth of 99.3%.
Compound `CCc1ccccc1-n1c(N)c(C#N)c(-c2ccc(Cl)cc2)c(C#N)c1=O` has a growth of 117%.
`O=S(=O)(O)c1ccc(O)c2ccccc12` showed a growth of 86%.
With `N#CSc1cc(S(N)(=O)=O)ccc1N` the growth was 81.2%.
For `Cc1ccc(C(=O)/C(=C\c2ccc([N+](=O)[O-])cc2)S(=O)Cc2ccc(F)cc2)cc1` (stereo not given), the growth was -7.36% (active).
For `O=C(C[N+](=O)[O-])c1ccc(Cl)cc1`, the growth was 104%.
In the case of `C=CCCC1(C)NC(=O)NC1=O` (stereo not given), the growth is reported as 97.7%.
`O=[N+]([O-])c1ccc(N2CCN=N2)cc1` was tested, and the growth was 84.4%.
`O=C1/C(=C/c2ccc(Cl)cc2)SC(=Nc2ccc(Cl)cc2)N1Cc1nc2ccccc2[nH]1` was tested, and the growth was 95.8%.
`CN[C@@H](C)C(=O)N[C@H]1CCS[C@H]2CC(C)(C)[C@@H](C(=O)N[C@H]3c4ccccc4C[C@H]3OCC#CC#CCO[C@@H]3Cc4ccccc4[C@@H]3NC(=O)[C@H]3N4C(=O)[C@@H](NC(=O)[C@H](C)NC)CCS[C@H]4CC3(C)C)N2C1=O` was tested, and the growth was -47.4% (active).
Work on `NNc1ccccc1C(=O)O` yielded a growth of 49.1%.
With `Cc1cc([C@@H](C)Nc2ccccc2C(=O)O)c2nc(N3CCOCC3)cc(=O)n2c1` the growth was 26.7%.
For `Cc1ccc([P+](Cc2ccccc2)(c2ccccc2)c2ccccc2)cc1`, the growth was -36.4% (active).
Work on `CNc1ccc(CSc2ccc(C)cc2)cc1` yielded a growth of 11.8%.
